# FLuc counter: qHTS profiling assay for firefly luciferase inhibitor/activator using purifed enzyme and Km concentrations of substrates (counterscreen for miR-21 project); Luciferin 4-monooxygenase (Photinus pyralis), P08659; purified FLuc, Km substrates, luminescence inhibition; Potency, µM (doses to about 57.5 µM), for the others: top-dose activity change, negative = inhibition, actives largely listed as inhibitors; 360,000 compounds, 6.9% hits; AID 588342, 2011;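 further: plate controls were vehicle for no effect and reference inhibitor for full effect; nearly all actives have a fitted effect of over 55% in size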
# Target sequence (P08659 whole entry, looked up): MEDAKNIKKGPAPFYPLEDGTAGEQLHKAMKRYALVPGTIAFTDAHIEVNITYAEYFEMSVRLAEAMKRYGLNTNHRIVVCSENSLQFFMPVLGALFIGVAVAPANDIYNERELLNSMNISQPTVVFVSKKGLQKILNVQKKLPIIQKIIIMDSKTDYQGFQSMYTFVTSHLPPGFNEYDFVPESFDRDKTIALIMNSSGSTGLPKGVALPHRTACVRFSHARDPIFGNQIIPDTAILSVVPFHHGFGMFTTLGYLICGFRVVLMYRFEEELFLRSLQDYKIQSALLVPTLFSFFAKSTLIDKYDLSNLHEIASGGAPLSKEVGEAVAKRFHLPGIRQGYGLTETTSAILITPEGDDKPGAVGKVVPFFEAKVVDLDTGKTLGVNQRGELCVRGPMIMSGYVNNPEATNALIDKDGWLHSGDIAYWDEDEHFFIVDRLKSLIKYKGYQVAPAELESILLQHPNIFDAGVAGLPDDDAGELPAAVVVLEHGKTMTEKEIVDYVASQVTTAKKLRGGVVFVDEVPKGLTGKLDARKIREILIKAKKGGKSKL
#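 Purified P. pyralis luciferase, 10 nM final, with Km-level 10 uM D-luciferin and 10 uM ATP in 50 mM Tris acetate pH 7.5, 10 mM Mg acetate, 0.01% Tween-20, 0.05% BSA; 6-point qHTS titration about 60 µM downward; luminescence read.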
# SMN2 splice up: qHTS Assay for Enhancers of SMN2 Splice Variant Expression; HEK293 SMN2-luciferase splicing reporter, luminescence, 30-36 h; Potency, µM (top dose mostly 46.1 µM), for inactives: at the top dose activity change, positive = activation, hits mostly activators; AID 1458, 2008; 210,000 compounds, 2.8% hits; further: % of control where 0% means no effect; nearly all actives have a fitted effect of over 55% in size
#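 HEK293 cells carry an SMN2 […]–luciferase reporter in which exon 7 inclusion puts luciferase in frame. Cells were plated 10-12 h before compound addition, then incubated 30-36 h at 37C. ONE-Glo luminescence was read; sodium butyrate at 4.5 mM final served as control.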
# NPC1 prom act: qHTS Assay for NPC1 Promoter Activators. Huh7 NPC1 promoter luciferase reporter, 24 h. Potency, µM (series often up to 9.22 µM), without a hit: at the highest dose activation, most hits filed as activators. 320,000 compounds, 2.4% hits; further: % of control where 0% means no effect; nearly all actives have a fitted effect of over 60% in size
#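 Quantitative HTS used a cell-based reporter: Huh7 cells stably bearing the NPC1 promoter upstream of luciferase were treated with compounds for 24 h, and promoter activation was read as luminescence.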
# Rab9 prom act: qHTS Assay for Rab9 Promoter Activators. Huh7 Rab9 promoter-luciferase reporter, luminescence, 24 h. Potency, µM (doses to about 9.22 µM), inactives show at the highest dose activation, negative = inhibition, actives largely listed as activators. 320,000 compounds, 2.8% hits. AID 485297, 2010; further: % of control where 0% means no effect; nearly all actives have a fitted effect of over 60% in size
#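 Cells were plated at 1500 per well in reduced-serum medium with 10% FBS and left 2 h. Compound in DMSO was then added for 24 h at 37 °C. Reporter signal was read by luminescence after 10 min with luciferase detection reagent.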
# Luc counter: Counterscreen for Luciferase (Kinase-Glo TM) Inhibition. Luciferin 4-monooxygenase (Photuris pensylvanica), Q27757. Kinase-Glo luciferase, ATP luminescence, 8 min. Potency, µM (titrated, usually from 38.3 µM), for inactives: at the highest dose activity change, negative = inhibition, hits mostly inhibitors. 200,000 compounds, 0.28% hits. AID 1379, 2008; further: on the % scale 0 is the no-effect control and ±100 the full control effect; nearly all actives have a fitted effect of over 60% in size
#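 Substrate mix (final 50 mM imidazole pH 7.2, 50 mM KCl, 7 mM MgCl2, 10 uM ATP, 0.01% Tween 20, 0.05% BSA) plus pin-tool compound, then Kinase-Glo detection mix; 8 min ambient, luminescence read.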
# ELG1 genotox: qHTS screen for small molecules that induce genotoxicity in human embryonic kidney (HEK293T) cells expressing luciferase-tagged ELG1; HEK293T ELG1-luciferase reporter, luminescence, 16 h; Potency, µM (doses to about 46 µM), inactives show at the top dose activity change, positive = activation, usual class: activators; 330,000 compounds, 1.3% hits; AID 504466, 2011; further: % of control where 0% means no effect; nearly all actives have a fitted effect of over 60% in size
#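 Quantitative HTS format in 1536-well plates. HEK293T ELG1-luciferase reporter cells receive test compound and are incubated 16 hr at 37 °C, 5% CO2; ONE-Glo added, 30 min room temperature, then luminescence read.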
# Starred values were filed as active, the others as inactive; ? = inconclusive; . = not tested or not shown; [ ] = remark or other dose. A selection: hits, their analogues and other compounds. The true share with any hit is near 7.4%. The call rests on the fitted dose curve; in most records, active means well fitted curve in the direction sought with a large enough effect; inconclusive means small, poorly fitted or top-dose-only effect, or another doubt; inactive means no such curve, though single readings can be large; an effect the other way counts as inactive or inconclusive. Potency means the concentration at half of the fitted maximal effect.
SMILES,FLuc counter,SMN2 splice up,NPC1 prom act,Rab9 prom act,Luc counter,ELG1 genotox
Cc1ccc(/C=N/NC(=O)c2cccc(S(=O)(=O)N3CCOCC3)c2)o1,-1.5%,4.4%,-1.1%,2.7%,0.9%,1.6%
Cc1ccccc1/C=N/N1CCN(c2ccccc2)CC1,16.9µM*,?,21.1%,16.7%,1.1%,16.6%
COc1ccccc1NC(=O)CSc1ccc(-c2ccc(-n3ccnc3)cc2)nn1,?,.,-0.1%,-4.9%,.,?
COCCn1c(C)cc(C(=O)COC(=O)CCc2ccc(S(=O)(=O)N3CCOCC3)cc2)c1C,15.1µM*,-1.2%,3.3%,6.6%,-2.8%,-1.0%
CC(C)n1cc(/C=N/NC(=O)COc2cccc3cccnc23)c2ccccc21,2.69µM*,.,-0.5%,0.5%,.,-5.3%
Cn1cccc1/C=N/NC(=O)CSc1nc2ccccc2[nH]1,-18.6%,.,-0.4%,5.7%,.,-0.9%
O=C(OCC(=O)N1CCN(C(=O)c2ccco2)CC1)c1ccccc1C(=O)c1ccccc1,-0.5%,-7.8%,-2.1%,-4.1%,-1.2%,-1.7%
COc1ccc(/C=C2\SC(=NCc3ccccc3)NC2=O)cc1,-12.6%,-10.4%,-1.6%,-2.1%,-6.5%,-1.4%
O=C(CSc1nnc(-c2ccccc2F)o1)N1CCCC1,?,.,28.7%,?,.,?
CCOC(=O)c1sc2nc(N3CCOCC3)c3c(c2c1N)CC(C(C)C)OC3 (stereo not given),-2.1%,.,-7.3%,2.0%,2.7%,6.6%
CCCc1ccc2oc(C(=O)N(C)Cc3ccn[nH]3)c(C)c2c1,15.1µM*,.,?,?,.,18.3µM*
Nc1ncnc2nc(Sc3ccc(Cl)cc3)[nH]c12,-2.4%,-27.5%,-2.2%,-4.4%,3.9%,0.8%
COc1ccccc1-c1cc(C(=O)Nc2cccnc2)no1,6.75µM*,26.7%,?,25.1%,-11.5%,18.4µM*
CCN(CC)c1ccc(/C=N/Nc2nc3ccccc3[nH]2)cc1,6.01µM*,-92.1%,24.1%,?,-3.4%,?
COc1ccccc1/C=C/c1nc(C#N)c(NC2CCCCC2)o1,?,3.5%,.,.,.,.
COc1ccc(/C=C(\C#N)C(=O)C(C)(C)n2cncn2)cc1,?,-25.4%,0.1%,-1.6%,0.1%,3.1%
Cc1cccc(C)c1OCCCn1c(CCNC(=O)C2CCCCC2)nc2ccccc21,1.2%,-10.6%,.,.,.,.
CCCN(C(=O)Cn1nc(Cc2cccnc2)c2ccccc2c1=O)c1ccc(C(C)C)cc1,-10.4%,-9.7%,.,.,.,.
CC(C)CC[n+]1ccccc1/C=C/c1ccc(N(C)C)cc1,2.8%,.,-40.2%,-40.9%,.,-11.2%
CC1CCCCN1C(=O)C1CC(c2ccc(F)cc2)=NO1 (stereo not given),21.3µM*,.,?,2µM*,.,17.9%
Clc1nc2nc3n(c2nc1Cl)CCC3,-5.0%,.,0.8%,0.1%,.,-3.5%
COc1ccccc1NC(=O)c1ccc(CSc2ccccc2)o1,?,.,1.0%,1.7%,.,7.4%
CCc1cc(C(=O)O)c(NC(=O)/C=C/c2ccc(OC)cc2)s1,12µM*,.,2.51µM*,2.82µM*,.,?
CCN(CC(=O)Nc1ccc(NC(C)=O)cc1)C(=O)c1ccc(N2CCC(C)CC2)c([N+](=O)[O-])c1,16.9µM*,.,-1.0%,-1.4%,.,0.4%
COC(=O)c1c(-c2ccc(F)cc2)csc1NC(=O)C1CCCO1 (stereo not given),26.9µM*,0.3%,17.2%,23.0%,0.4%,7.3%
SMILES,FLuc counter,SMN2 splice up,NPC1 prom act,Rab9 prom act,Luc counter,ELG1 genotox
COc1ccc(C(=O)/C=C/c2ccccc2)c(OC)c1,4.78µM*,.,?,?,.,4.4%
C#CCOC(=O)Nc1cc(C)n(-c2ccccc2)n1,2.6%,.,-4.1%,-3.5%,.,-0.2%
C=C(C)C(=O)OCCCCCCCCCC,.,2.1%,.,.,.,.
CCOc1ccc(/C=C2\NC(=S)NC2=O)cc1,16.9µM*,.,-1.2%,-7.0%,.,-0.4%
O=C1CCC/C1=C/Nc1ccc2c(c1)OCO2,16.9µM*,?,10.2%,?,-1.4%,7.9%
CCc1ccc(/C=N\NC(=O)c2ccc(Br)o2)s1,10.7µM*,11.2µM*,3.55µM*,2.82µM*,-10.3%,?
Cn1nccc1C(=O)NC(=S)Nc1cc(Cl)cc(Cl)c1,0.4%,.,-5.5%,-6.8%,.,2.0%
COC(=O)C(Cc1c[nH]c2ccccc12)NC(=O)c1cc(-c2ccc(OC)c(OC)c2)oc1C (stereo not given),-7.2%,8.5%,-1.0%,11.4%,2.1%,0.8%
O=C(OCC(=O)N1CCCC1)c1ccccc1O,15.1µM*,.,2.82µM*,?,.,?
CN(CCCS(=O)(=O)[O-])c1ccc(/C=C/c2ccc3ccccc3[n+]2C)cc1,-11.3%,.,-4.7%,-3.4%,.,-0.6%
N/C(=N/OC(=O)c1ccccc1Cl)c1nonc1N,8.49µM*,4.9%,20.1%,?,?,?
CCN(C(=O)COC(=O)c1cccs1)c1c(N)n(Cc2ccccc2)c(=O)[nH]c1=O,0.8%,.,2.2%,-1.0%,.,-3.0%
COc1ccc(C(=O)NC(=S)Nc2ccc(N3CCOCC3)cc2)cc1Cl,0.8%,.,-2.3%,-9.9%,.,-22.3%
CC(=O)c1c(C)[nH]c(C(=O)OCC(=O)NCCc2ccc(F)cc2)c1C,1.2%,-18.7%,-3.1%,3.5%,-2.7%,-5.2%
CCOC(=O)Cc1csc(-n2sc3ccccc3c2=O)n1,9.53µM*,-1.4%,22.2%,28.1%,-7.3%,?
COc1ccc(-c2csc(NC(=O)c3ccccc3C(=O)O)n2)cc1,15.1µM*,-51.4%,-3.6%,-1.5%,-1.6%,-0.3%
CCN1C(=O)N/C(=C/c2cc(C)n(Cc3ccccc3)c2C)C1=O,3.38µM*,29.9%,?,?,-1.4%,18.4%
Cc1cc(C)nc(/N=C(\N)Nc2ccc(OCc3ccccc3)cc2)n1,4.8%,.,-17.2%,-30.6%,1.9%,-3.8%
Cc1nccc(-c2sc(-c3cccs3)nc2C)n1,15.1µM*,.,-2.6%,?,.,?
Fc1ccc(/C=C/c2nnc(-c3cccs3)o2)cc1,2.69µM*,12.6µM*,2.24µM*,1.12µM*,-5.0%,10.3µM*
O=C(C1CC(=O)N(c2ccc(Cl)cc2)C1)N1CCN(Cc2ccc3c(c2)OCO3)CC1 (stereo not given),5.5%,.,0.3%,-4.5%,.,-15.5%
Cc1cc(C(F)F)n2nc(C(=O)Nc3sc4c(c3C(N)=O)CCC4)nc2n1,12µM*,-8.1%,2.4%,-1.9%,0.1%,1.3%
CCCCN(C(=O)c1ccc(C#N)cc1)c1c(N)n(CCC)c(=O)[nH]c1=O,0.1%,.,-1.3%,-5.9%,.,-0.7%
Cc1ccc(CN(C(=O)c2cc3ccccc3oc2=O)C2CCS(=O)(=O)C2)cc1 (stereo not given),16.9µM*,4.4%,?,?,4.6%,22.7%
Cc1c(C(=O)OCC(=O)N2C(C)CCCC2C)oc2ccccc12 (stereo not given),16.9µM*,.,?,?,.,?

# Screening data from PubChem BioAssay.
